Among all 69,000 compounds or so, about 8,600 (12%) showed an effect of 50% or more. For the sample, strong results were picked, then their nearest neighbours and some compounds at random.

In this assay the test system is Plasmodium berghei. The experiment in a line: Screen against P. berghei liver stage (PbLuc), transformed with Luciferase, at 10uM. It counts as functional, HepG2. To be noted: tested at 10 uM.
Take `CSc1c(CC(=O)O)n(C)c2ccccc12`: the INHIBITION was found to be -9.98%.
The same measure for `CC(C)Cc1nc(CNCc2cccc(N3CCCC3=O)c2)no1`: -20.5%; for `CSc1ccc(C(C(=O)O)N2CCC(CO)CC2)cc1` (stereo not drawn): 53.9%; for `Cc1ccc2c(c1)C(=O)NCC1(CCN(C(=O)c3ccnn3C)CC1)O2`: 8.72%.
The same measure for `O=C(Cn1cccn1)NCC1CCCN(Cc2ccccc2)C1` (stereo not drawn): 13.7%.
On to `CN1CCCn2c(nc(CNC(=O)c3ccsc3)cc2=O)C1`, for which the INHIBITION is listed as 35.8%.
The same measure for `CNC(=O)[C@@H]1C[C@@H](NC(=O)c2ccc(OC)o2)CN1Cc1sccc1C`: 20.8%; for `Cc1c(C(C)NC(=O)C2CCCC2)cnn1C` (stereo not drawn): -8.87%.
With `Cc1nc(C2CCCN(C(=O)c3ccc(Cl)cn3)C2)no1` (stereo not drawn) the figure was -2.53%.
With `CCn1ccc2ccnc(CC3CN(C(=O)Cn4ccnc4C)C3)c21` the figure was 6.26%; with `CC(=O)N1CCC2(CC1)CNc1c(F)cccc12`, 29.5%.
Turning to `O=C(N1CCOCC1)N1CCC2(CC1)CN(c1ccccn1)CCO2`, the INHIBITION was found to be 67.2%.
With `Cc1ncsc1C(=O)N1CC[C@@H]2[C@@H](CC1)OCCN2c1cccnc1` the figure was 65.1%; with `Cc1cnn(C2CN(CC(O)Cn3cccn3)C2)c1` (stereo not drawn), 36.6%.
For `CC(NC(=O)NCc1ccccn1)c1cccs1` (stereo not drawn), the INHIBITION was -5.26%.
With `Cc1ccc(CN(C)CC2(O)CCCN(C)C2)o1` (stereo not drawn) the figure was -12.7%; with `OCC1(O)CCCN(Cc2ccccc2OCCc2ccccc2)CC1` (stereo not drawn), 52.6%; with `COCCN1CCC(NC(=O)Cn2cc(C)c3ccccc32)CC1`, 17.4%.
With `CNc1cc(C2CN(C(=O)c3cnn(C)c3)CCO2)nc(C)n1` (stereo not drawn) the figure was 25.8%.
Regarding `CC1CN(C(=O)c2cscn2)c2ccccc2S1` (stereo not drawn), the INHIBITION came to 63.7%.
The same measure for `CCn1c(C)nnc1CN(C)C1CCN(Cc2cnc(C)cn2)C1` (stereo not drawn): -7.48%; for `CC(C)OCc1cccc(NC(=O)N(C)Cc2ncnn2C)c1`: 45.8%; for `CCOC(=O)CNC(=O)c1cccnc1Sc1cc(OC)ccc1OC`: 3.58%.
With `CCc1nc(N)nc(N2CCCC3(CCN(C)CC3)CC2)c1C` the figure was -56.2%; with `COc1c(C)cnc(CN(C)C(=O)c2ccccc2O)c1C`, 26.3%; with `CNC(=O)[C@H]1C[C@H]2OCC[C@H]2N(Cc2ccc(C)o2)C1`, 10.3%.
The same measure for `CN1C(=O)CC(c2cnn(C)c2)C12CCN(C(=O)c1ccco1)CC2` (stereo not drawn): 10.1%; for `CC(C)N(CC(N)=O)Cc1cccc(Br)c1`: 16.6%.
On to `NC(=O)CN1CC(c2nc(C3CC3)no2)C1`, for which the INHIBITION was determined as 19.8%.
With `CC(=O)N1CCCN(Cc2ccon2)c2ccccc21`, the INHIBITION is recorded as 32.3%.
With `CCC(CC)c1nnc(NC(=O)N2CCC(C(N)=O)CC2)s1` the figure was 12.6%; with `CSc1ncccc1C(=O)N1C[C@@H]2CC[C@H]1CN(C(=O)N(C)C)C2`, 30.3%.
The same measure for `CC(=O)N1CCCC1(C(=O)N1CCCC1)c1cnccn1` (stereo not drawn): 6.35%; for `CCC1(CO)CCCN(c2ncccc2C#N)C1` (stereo not drawn): 5.14%.
The same measure for `CN(C)C(=O)N1CCC2(CC1)CCN(c1ncccn1)C2`: -26.1%; for `CNc1nc(C)c(C(=O)N2CCCCC2CCc2ccccc2)s1` (stereo not drawn): -14.7%.
As for `CS(=O)(=O)NCc1nnc2n1CCN(CC1CC1)C2`, the INHIBITION was 39.2%.
Consider `CC(O)(CNS(=O)(=O)Cc1ccon1)c1ccsc1` (stereo not drawn), for which the INHIBITION was found to be 1.98%.
Regarding `N#Cc1cccc(S(=O)(=O)Nc2c(F)cccc2N2CCCC2)c1`, the INHIBITION came to 50.1%.
With `O=C(C1CN(CC2CCOCC2)CC12CCOCC2)N1CCCC1` (stereo not drawn) the figure was 29.8%; with `CC1=N[C@@]2(CC[C@@H]3CN(Cc4ccccc4)C[C@@H]32)C(=O)N1CC1CC1`, -13.4%.
With `Cc1cc(C)n(CC2CN(Cc3ccccn3)CCO2)n1` (stereo not drawn) the figure was 12.415%; with `CCN1CC(O)CN(C(=O)c2cccc(C(F)(F)F)c2)CC1=O` (stereo not drawn), 5.58%.
With `CCNc1nc(-c2cccnc2)c(-c2ccnc(NCCO)n2)s1` the figure was -80.5%; with `Cc1ccc2cc(C3(O)CCN(C(=O)CSC(C)C)CC3)ccc2n1`, 81.6%.
Consider `Cc1nn(C)c2cnn(Cc3ccc(C(=O)N4CCCCC4)o3)c12`, for which the INHIBITION is recorded as 21.7%.
Consider `NC(=O)NC(=O)CCSCc1cc(F)cc2cccnc12`, for which the INHIBITION worked out at -28.9%.
The same measure for `Cc1nc(N(CCC(N)=O)Cc2ccccc2)c2nc(C)oc2n1`: 48.8%; for `OC(CNc1nc(C2CCCC2)nc2c1CCNCC2)C(F)(F)F` (stereo not drawn): 52.1%.
The same measure for `CC(C)[C@@H]1CN(C2CCN(Cc3ccccc3)CC2)C[C@H]1NS(C)(=O)=O`: 64.9%; for `Cc1ccc2cc(C3(O)CCN(C(=O)CN4CCCC4)CC3)ccc2n1`: -9.67%; for `CC1CC2(CCN(C(=O)c3csnn3)CC2)c2ccccc21` (stereo not drawn): 15.9%.
The same measure for `CSc1ccc(C(CNC(=O)C2CC2)N2CCc3sccc3C2)cc1` (stereo not drawn): 19.7%; for `CN(C)[C@@H]1CCN(C(=O)c2ccccn2)[C@H]1Cc1cnn(C)c1`: 20.6%; for `N#Cc1cnc(NCc2ccc(C(=O)NC3CC3)cc2)c(Cl)c1`: -32.9%.
For the molecule `O=C1N(CC2CCCCC2)CCCC1(O)CN1CCc2[nH]ncc2C1` (stereo not drawn), the INHIBITION is given as 68.8%.
The same measure for `CC(C)CN1C(=O)C2(CCN(Cc3ccoc3)C2)c2ccccc21` (stereo not drawn): 23.3%.
Regarding `CC(C)[C@@H]1CN(C(=O)NCc2ccco2)C[C@H]1NS(=O)(=O)N(C)C`, the INHIBITION was 62.8%.
The same measure for `O=C(Cn1ccnc1)N1C[C@@H]2CC[C@H](Oc3ccc(Cl)cc3)[C@@H]2C1`: 56%; for `Cc1c[nH]c(CN2CCC3(CCCN(Cc4ccc(F)c(F)c4)C3)C2)n1` (stereo not drawn): 42.2%; for `CC(C)Oc1ccccc1C1CC(=O)Nc2c1cnn2C` (stereo not drawn): -31.6%.
With `CCC(C)N(Cc1cccnc1)C(=O)c1ccc(OC)cc1O` (stereo not drawn) the figure was 32.9%; with `CCc1ccc(CNC(=O)NC(C)CN2CCOCC2)s1` (stereo not drawn), -3.95%; with `CCc1cc(NC(C)(C)C)nc(N2CCOCC2)n1`, -3.12%.
With `Cc1cnn(CC(=O)NCC2CCN(c3cc(Cl)ccc3C)C2)c1` (stereo not drawn) the figure was -47.28%.
For `COc1c(C)cnc(CN2CCC(N(C)C(C)C(N)=O)CC2)c1C` (stereo not drawn), the INHIBITION was found to be 90%.
With `Cc1cccc(N2N=C(C(=O)NC(C)Cn3cccn3)CCC2=O)c1` (stereo not drawn) the figure was 50.5%.
`CC(C)NC(=O)c1cc(-c2ccc(S(C)(=O)=O)cc2)nc2c1cnn2C`: the INHIBITION is listed as 24.2%.

For the origin of these results see ChEMBL document CHEMBL4513216, “Probing the Open Global Health Chemical Diversity Library for Multistage-Active Starting Points for Next-Generation Antimalarials” (ACS Infect Dis, 2020).
